From PubChem BioAssay AID1159580 (chemical genetic matrix, 2015)
Several values for one entry are separate records, joined by “and”; a condition that tells them apart may be missing. Equal entries are not always repeated. Among all 5,500 compounds or so, about 2,000 (36%) were called active. Roughly 18% stayed inconclusive and do not appear here. Cut-off read from the data, not from the text of the source: active = normalized growth mostly below about 0.91 (no sharp cut-off); inconclusive = no clear call, values can overlap the other calls; inactive = mostly above about 0.92. The list shows a part of the results.

Assay: chemical genetic growth profiling, strain panel (AID 1159580);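 note: tested at 20 µM; growth read once vehicle control cultures reached saturation at 30 °C; 1 = growth at the plate median or of vehicle wells; lower values mean less growth of the strain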
Details: S. cerevisiae deletion strains, growth OD

Measured: normalized growth

CC(C)NCC(O)COc1cccc2[nH]ccc12 (centres undefined)
inactive: locus YAL013W, strain DEP1, active compounds read low 1 and 0.99 | locus YAL021C, strain ccr4, active compounds read low 1.01 | locus YAL026C, strain drs2, active compounds read low 0.986 | locus YAL030W, strain snc1, active compounds read low 0.982 | locus YAL040C, strain CLN3, active compounds read low 0.983 and 0.988 | locus YBL061C, strain skt5, active compounds read low 0.977 | locus YBR009C, strain hhf1, active compounds read low 0.983 | locus YBR021W, strain FUR4, active compounds read low 1.02 | locus YBR023C, strain chs3, active compounds read low 0.979 | locus YBR171W, strain sec66, active compounds read low 0.979 | locus YBR229C, strain ROT2, active compounds read low 0.999 | locus YBR231C, strain swc5, active compounds read low 0.986 | locus YBR279W, strain paf1, active compounds read low 0.992 | locus YCL011C, strain gbp2, active compounds read low 0.98 | locus YCL016C, strain dcc1, active compounds read low 0.981 | locus YCL029C, strain bik1, active compounds read low 0.993 | locus YCL061C, strain MRC1 (second series), active compounds read low 0.998 and 0.999 | locus YCL061C, strain MRC1, active compounds read low 0.984 | locus YCL069W, strain vba3, active compounds read low 0.983 | locus YCR088W, strain abp1, active compounds read low 0.983 | locus YDL005C, strain med2, active compounds read low 0.988 | locus YDL035C, strain GPR1, active compounds read low 0.993 | locus YDL040C, strain nat1, active compounds read low 0.986 | locus YDL074C, strain BRE1, active compounds read low 1 | locus YDL101C, strain DUN1, active compounds read low 0.988 | locus YDL134C, strain PPH21, active compounds read low 0.989 | locus YDL185W, strain tfp1, active compounds read low 0.947 | locus YDL192W, strain arf1, active compounds read low 0.974 | locus YDR001C, strain nth1, active compounds read low 0.974 | locus YDR069C, strain doa4, active compounds read low 0.976 | locus YDR101C, strain arx1, active compounds read low 0.983 | locus YDR137W, strain rgp1, active compounds read low 0.975 | locus YDR150W, strain NUM1, active compounds read low 1 and 0.997 | locus YDR159W, strain sac3, active compounds read low 0.955 | locus YDR162C, strain NBP2, active compounds read low 0.995 | locus YDR195W, strain ref2 0.927 | locus YDR297W, strain sur2, active compounds read low 0.988 | locus YDR318W, strain mcm21, active compounds read low 0.977 | locus YDR334W, strain swr1, active compounds read low 0.978 | locus YDR335W, strain msn5, active compounds read low 0.983 | locus YDR363W, strain ESC2, active compounds read low 0.991 and 0.993 | locus YDR388W, active compounds read low 0.979 | locus YDR392W, strain spt3, active compounds read low 0.902 | locus YDR502C, strain sam2, active compounds read low 0.986 | locus YEL003W, strain gim4, active compounds read low 0.988 | locus YEL037C, strain rad23, active compounds read low 1.01 | locus YEL061C, strain CIN8 (second series), active compounds read low 0.972 | locus YEL061C, strain CIN8, active compounds read low 0.997 | locus YER002W, strain NOP16, active compounds read low 0.987 and 1.02 | locus YER015W, strain faa2, active compounds read low 0.989 | locus YER016W, strain bim1, active compounds read low 0.979 | locus YER110C, active compounds read low 0.978 | locus YER111C, strain swi4, active compounds read low 0.983 | locus YER155C, strain BEM2 (second series), active compounds read low 0.97 | locus YER155C, strain BEM2, active compounds read low 0.994 | locus YER167W, strain BCK2, active compounds read low 0.991 | locus YFR010W, strain ubp6, active compounds read low 0.961 | locus YGL078C, strain dbp3, active compounds read low 0.99 | locus YGL086W, strain mad1, active compounds read low 0.999 | locus YGL167C, strain pmr1, active compounds read low 0.976 | locus YGL173C, strain kem1, active compounds read low 0.989 | locus YGL227W, strain vid30, active compounds read low 0.977 | locus YGL240W, strain doc1, active compounds read low 0.986 | locus YGL248W, strain PDE1, active compounds read low 0.997 | locus YGL253W, strain hxk2, active compounds read low 0.981 | locus YGR078C, strain PAC10, active compounds read low 0.993 and 1.01 | locus YGR135W, strain pre9, active compounds read low 0.989 | locus YGR229C, strain SMI1, active compounds read low 1.01 | locus YGR252W, strain gcn5, active compounds read low 1.16 | locus YHR013C, strain ard1, active compounds read low 0.943 | locus YHR027C, strain rpn1, active compounds read low 0.986 | locus YHR030C, strain SLT2, active compounds read low 0.99 and 0.988 | locus YHR079C, strain IRE1 (second series), active compounds read low 0.977 | locus YHR079C, strain IRE1, active compounds read low 0.977 | locus YHR094C, strain hxt1, active compounds read low 0.977 | locus YHR129C, strain ARP1, active compounds read low 1 | locus YHR142W, strain chs7, active compounds read low 0.997 | locus YHR200W, strain rpn10, active compounds read low 0.978 | locus YIL066C, strain RNR3, active compounds read low 0.999 | locus YIR030C, strain dcg1, active compounds read low 0.991 | locus YJL092W, strain hpr5, active compounds read low 0.979 | locus YJL095W, strain BCK1 (second series), active compounds read low 0.984 | locus YJL095W, strain BCK1, active compounds read low 1.01 and 0.997 | locus YJL115W, strain asf1, active compounds read low 0.975 | locus YJL129C, strain trk1, active compounds read low 0.997 | locus YJL134W, strain LCB3, active compounds read low 0.984 | locus YJL154C, strain vps35, active compounds read low 0.98 | locus YJL164C, strain tpk1, active compounds read low 1 | locus YJL166W, strain qcr8, active compounds read low 1.01 | locus YJL168C, strain set2, active compounds read low 0.983 | locus YJL187C, strain SWE1 (second series), active compounds read low 0.987 | locus YJL187C, strain SWE1, active compounds read low 0.985 | locus YJR043C, strain POL32, active compounds read low 1 | locus YJR066W, strain TOR1, active compounds read low 0.94
